Results: PubChem BioAssay (Tox21)
Records with an inconclusive call do not appear. Active and inactive are the calls of the source. Unless noted, the call rests on the fitted dose curve; in most records, active means well fitted curve in the direction sought with a large enough effect in the repeat runs; inconclusive means weak or mixed curves; inactive means no such curve, though single readings can be large; an effect the other way counts as inactive or inconclusive.

Columns and labels:
[1] = A CellTox Green Cytotoxicity Assay to monitor cytotoxicity in HEK293 cells - 32 hour (AID 1224881); further: nearly all actives have a fitted effect of over 40% in size
Summary of the method: (§1)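 Tox21 screen in HEK293: membrane-impermeant cyanine dye fluoresces on binding dead-cell DNA; compound pinned 5 h post-seeding, plates held at 37 C, signal read repeatedly through 40 h.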

[2] = A CellTox Green Cytotoxicity Assay to monitor cytotoxicity in HepG2 cells - 32 hour (AID 1224883); further: nearly all actives have a fitted effect of over 50% in size
Summary of the method: (§2)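 Measurements at 0, 8, 16, 24, 32 and 40 h of treatment captured CellTox Green fluorescence in HepG2 cells that had been co-plated with reagent and preincubated 5 h at 37 C/5% CO2.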

[3] = A CellTox Green Cytotoxicity Assay to monitor cytotoxicity in HEK293 cells - 8 hour (AID 1224884); further: nearly all actives have a fitted effect of over 35% in size
Summary of the method: as §1

[4] = qHTS RealTime-Glo MT Cell Viability Assay in HepG2 cells - 16 hour (AID 1224885); further: nearly all actives have a fitted effect of over 50% in size
Summary of the method: (§3)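 HepG2 cells (600/well) were dispensed with RealTime-Glo reagents, incubated 5 h at 37 °C, then treated with compounds in DMSO for up to 40 h. Nonlytic NanoLuc luminescence reflecting viable cells was read at each stated time point.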

[5] = qHTS RealTime-Glo MT Cell Viability Assay in HEK293 cells - 24 hour (AID 1224886); further: top concentration of the series differs between compounds; nearly all actives have a fitted effect of over 50% in size
Summary of the method: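 HEK293 cells seeded with NanoLuc/prosubstrate reagent, rested 5 h at 37 C, then dosed and kept at 37 C up to 40 h. Nonlytic real-time luminescence from viable cells read at 0, 8, 16, 24, 32 and 40 h.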

[6] = qHTS RealTime-Glo MT Cell Viability Assay in HEK293 cells - 8 hour (AID 1224887); further: top concentration of the series differs between compounds; nearly all actives have a fitted effect of over 50% in size
Summary of the method: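 HEK293 + NanoLuc + prosubstrate, 600 cells/well; 5 h, 37 C/5% CO2; compound 23 nL in DMSO by pintool; 37 C; luminescence read at 0, 8, 16, 24, 32 and 40 h time points.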

[7] = A CellTox Green Cytotoxicity Assay to monitor cytotoxicity in HepG2 cells - 8 hour (AID 1224890); further: nearly all actives have a fitted effect of over 45% in size
Summary of the method: as §2

[8] = qHTS assay to identify small molecule antagonists of the estrogen receptor alpha (ER-alpha) signaling pathway using the BG1 cell line in the presence of 0.1 nM 17-beta-estradiol - cell viability counter screen (AID 1259241); further: nearly all actives have a fitted effect of over 40% in size
Summary of the method: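 CellTiter-Fluor read (30 min, 37C) on ER-alpha/ERE-luc VM7Luc4E2 cells; 22 hr compound treatment; agonist 0.1 nM E2 final; same-well multiplex.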

[9] = biological target: Estrogen receptor (Homo sapiens) (UniProt P03372); assay: qHTS assay to identify small molecule antagonists of the estrogen receptor alpha (ER-alpha) signaling pathway using the BG1 cell line in the presence of 0.1 nM 17-beta-estradiol (AID 1259244); further: nearly all actives have a fitted effect of over 50% in size
Estrogen receptor (Homo sapiens), sequence (P03372 whole entry, looked up): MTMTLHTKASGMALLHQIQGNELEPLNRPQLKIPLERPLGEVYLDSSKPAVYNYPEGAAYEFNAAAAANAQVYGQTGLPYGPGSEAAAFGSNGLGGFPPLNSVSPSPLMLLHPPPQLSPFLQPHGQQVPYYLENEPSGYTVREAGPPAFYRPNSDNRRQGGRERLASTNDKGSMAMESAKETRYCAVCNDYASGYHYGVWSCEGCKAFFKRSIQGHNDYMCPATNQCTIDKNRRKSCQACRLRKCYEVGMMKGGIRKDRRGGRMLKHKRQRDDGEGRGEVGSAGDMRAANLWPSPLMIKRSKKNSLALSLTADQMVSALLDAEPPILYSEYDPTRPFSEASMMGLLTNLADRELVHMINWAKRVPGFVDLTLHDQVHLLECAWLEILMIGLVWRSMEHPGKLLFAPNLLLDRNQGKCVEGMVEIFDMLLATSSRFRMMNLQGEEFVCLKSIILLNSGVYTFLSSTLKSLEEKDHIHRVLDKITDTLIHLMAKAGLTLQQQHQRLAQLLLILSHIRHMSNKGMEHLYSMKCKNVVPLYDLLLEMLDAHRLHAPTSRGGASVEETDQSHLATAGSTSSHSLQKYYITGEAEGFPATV
Summary of the method: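 Compounds were tested against 0.1 nM (final) 17beta-estradiol in VM7Luc4E2 cells, which express full-length ER-alpha and an ERE-luciferase reporter; luminescence was recorded following 22 h exposure.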

[10] = qHTS assay to identify small molecule HDAC inhibitors (AID 1259364); further: potency means the concentration at half of the fitted maximal effect;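 further: wild-type HCT-116 cells with endogenous class I/II HDAC activity; nearly all actives have a fitted effect of over 45% in size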
Summary of the method: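 Screening used wild-type human colon HCT-116 cells incubated overnight, dosed with compounds for 2 hours, and assayed with a homogeneous luminogenic HDAC I/II reagent for 30 minutes at room temperature.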

[11] = qHTS assay to identify small molecule HDAC inhibitors - cell viability counter screen (AID 1259365)
Summary of the method: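 To flag cytotoxic hits, 1,500 wild-type HCT-116 cells per well, plated the day before, receive test compounds for 2hr at 37 C before CellTiter-Glo reagent and a luminescence read.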

[12] = qHTS assay to identify small molecule agonists of the sonic hedgehog signaling (Shh) pathway - cell viability counter screen (AID 1259366); further: nearly all actives have a fitted effect of over 50% in size; further: potency means the concentration at half of the fitted maximal effect
Summary of the method: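 Fluorescence from CellTiter-Fluor reports live cells in this counter screen. NIH/3T3-derived Gli1-Luc reporter cells receive test compounds for 24hr at 37C; reagent goes in at 23hr.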

[13] = qHTS assay to identify small molecule antagonists of the sonic hedgehog signaling (Shh) pathway - cell viability counter screen (AID 1259367); further: nearly all actives have a fitted effect of over 55% in size
Summary of the method: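 Viability was read by CellTiter-Fluor fluorescence in the same wells, reagent added 23 hr into compound treatment and incubated 1 hr at 37C. The 3T3 Gli1-Luc reporter cells (2,000/well) received conditioned medium after compound and ran 24 hr.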

[14] = qHTS assay to identify small molecule agonists of the sonic hedgehog signaling (Shh) pathway (AID 1259368; calls by dose curve;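 further: NIH/3T3-derived 3T3Gli1-Luc cells carrying a stable Gli1-driven firefly luciferase reporter; series mostly up to about 92 µM; nearly all actives have a fitted effect of over 15% in size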)
Summary of the method: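 Hedgehog pathway agonism scored by increased firefly luciferase luminescence in 3T3Gli1-Luc cells treated 24 hr at 37 C; detection used a 30 min room-temperature reagent incubation.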

[15] = qHTS RealTime-Glo MT Cell Viability Assay in HepG2 cells - 0 hour (AID 1224889); further: nearly all actives have a fitted effect of over 50% in size
Summary of the method: as §3

[16] = A CellTox Green Cytotoxicity Assay to monitor cytotoxicity in HEK293 cells - 16 hour (AID 1224888); further: nearly all actives have a fitted effect of over 35% in size
Summary of the method: as §1

[17] = qHTS assay to identify small molecule antagonists of the androgen receptor (AR) signaling pathway using the MDA cell line in the presence of 0.5 nM R1881 - cell viability counter screen (AID 1259242); further: nearly all actives have a fitted effect of over 45% in size
Summary of the method: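 Concentration-response screen of compounds for toxicity in MDA-kb2 reporter cells: 16 hr at 37C with 0.5 nM R1881, endpoint live-cell protease fluorescence measured in the reporter wells.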

[18] = A CellTox Green Cytotoxicity Assay to monitor cytotoxicity in HepG2 cells - 0 hour (AID 1224882); further: nearly all actives have a fitted effect of over 35% in size
Summary of the method: as §2

[19] = biological target: Androgen receptor (Homo sapiens) (UniProt P10275); assay: qHTS assay to identify small molecule antagonists of the androgen receptor (AR) signaling pathway using the MDA cell line in the presence of 0.5 nM R1881 (AID 1259243); further: nearly all actives have a fitted effect of over 50% in size
Androgen receptor (Homo sapiens), sequence (P10275 whole entry, looked up): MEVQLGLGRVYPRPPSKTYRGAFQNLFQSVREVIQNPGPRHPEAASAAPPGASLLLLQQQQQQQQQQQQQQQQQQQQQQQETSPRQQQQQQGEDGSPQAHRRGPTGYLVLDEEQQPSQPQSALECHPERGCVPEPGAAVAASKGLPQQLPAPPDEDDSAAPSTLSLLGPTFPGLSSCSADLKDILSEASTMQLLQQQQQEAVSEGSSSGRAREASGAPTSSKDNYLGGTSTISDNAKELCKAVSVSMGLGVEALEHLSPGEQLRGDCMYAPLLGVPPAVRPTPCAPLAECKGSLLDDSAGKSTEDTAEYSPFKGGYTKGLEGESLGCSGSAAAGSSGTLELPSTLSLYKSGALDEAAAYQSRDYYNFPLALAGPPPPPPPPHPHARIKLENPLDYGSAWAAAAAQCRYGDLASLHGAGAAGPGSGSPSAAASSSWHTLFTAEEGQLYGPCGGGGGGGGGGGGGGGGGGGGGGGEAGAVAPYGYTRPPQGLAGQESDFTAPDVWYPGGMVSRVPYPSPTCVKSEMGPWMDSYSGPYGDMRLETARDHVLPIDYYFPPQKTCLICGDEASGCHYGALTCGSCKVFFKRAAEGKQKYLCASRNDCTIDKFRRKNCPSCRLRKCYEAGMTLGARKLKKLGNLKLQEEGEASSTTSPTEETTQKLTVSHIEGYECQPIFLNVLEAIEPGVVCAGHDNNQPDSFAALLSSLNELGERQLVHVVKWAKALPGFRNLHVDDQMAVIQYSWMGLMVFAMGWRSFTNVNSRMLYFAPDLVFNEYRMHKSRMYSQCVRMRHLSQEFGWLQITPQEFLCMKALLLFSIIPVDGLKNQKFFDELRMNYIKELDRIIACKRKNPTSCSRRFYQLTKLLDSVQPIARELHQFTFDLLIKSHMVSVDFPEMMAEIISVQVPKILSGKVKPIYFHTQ
Summary of the method: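 With R1881 held at 0.5 nM (final), compound effects on MMTV-luciferase expression in MDA-kb2 cells were scored by luminescence after a 16 hr, 37C incubation.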

[20] = qHTS assay to identify small molecule phospholipidosis (PLD) inducers (AID 1259344; active means well fitted curve in the direction sought with a large enough effect; an effect the other way counts as inactive or inconclusive)
Summary of the method: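 Phospholipid accumulation was scored by imaging: fixed, Hoechst-counterstained HepG2 cells stained with LipidTOX Red after 24 h compound exposure at 37 C. Read-outs were pit count and pit intensity per well or per cell, with amiodarone and DMSO controls.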

Measured: Potency

CCCCCCOC(=O)CC
not listed: [15] | [16] | [17] | [18] | [19] | [20]
inactive: all other assays above

Cc1[nH]cnc1-c1ccc(Cl)cc1
not listed: [11] | [16] | [17] | [18] | [19] | [20]
inactive: all other assays above

CCC(C=O)CC
not listed: [6] | [9] | [11] | [12] | [18] | [19] | [20]
inactive: all other assays above

C=C(C)C(=O)OCCNC(C)(C)C
not listed: [1] | [7] | [9] | [19] | [20]
inactive: all other assays above

O=C(c1ccc(O)cc1)c1ccc(O)c(O)c1O
active: [12] 30.8 µM
not listed: [1] | [8] | [9] | [10] | [13] | [19] | [20]
inactive: all other assays above

O=C(O)Cc1ccc(Cl)cc1Cl
not listed: [1] | [2] | [6] | [7] | [8] | [15] | [18] | [20]
inactive: all other assays above

O=C1c2ccccc2C(=O)c2cc(S(=O)(=O)O)ccc21
active: [10] 2.44 µM
not listed: [1] | [5] | [6] | [11] | [19] | [20]
inactive: all other assays above

CCCCOC(=O)c1ccccc1
not listed: [1] | [16] | [20]
inactive: all other assays above

COc1cc(C(=S)N2CCOCC2)cc(OC)c1OC
not listed: [1] | [15] | [16] | [19]
inactive: all other assays above

Cc1c(I)c(=O)n(-c2ccccc2)n1C
not listed: [1] | [9] | [16] | [18] | [19]
inactive: all other assays above

CNS(=O)(=O)CCc1ccc2[nH]cc(C3CCN(C)CC3)c2c1
not listed: [1] | [6] | [9] | [16] | [19]
inactive: all other assays above

NC(CO)C(=O)NNCc1ccc(O)c(O)c1O (centres undefined)
not listed: [1] | [6] | [7] | [8] | [12]
inactive: all other assays above

C[C@H](N)[C@H](O)c1cccc(O)c1
not listed: [1] | [8] | [17] | [19]
inactive: all other assays above

COc1nccnc1NS(=O)(=O)c1ccc(N)cc1
not listed: [1] | [6] | [9]
inactive: all other assays above

CCCCCCCCSCC
not listed: [1] | [6] | [9] | [15] | [16] | [19] | [20]
inactive: all other assays above

Cc1cc(NC(=O)C2=C(O)c3ccccc3S(=O)(=O)N2C)no1
not listed: [1] | [9] | [15] | [19]
inactive: all other assays above

O=C(O)c1ccc(Cl)cc1Cl
not listed: [1] | [6] | [9] | [19] | [20]
inactive: all other assays above

O=S(=O)(O)CCN1CCN(CCO)CC1
not listed: [1] | [6] | [9] | [15] | [19] | [20]
inactive: all other assays above

O=C1c2cccc3c2[C@H](CCC3)CN1[C@@H]1CN2CCC1CC2
not listed: [1] | [5] | [12] | [17] | [19]
inactive: all other assays above

OCCCCC(O)CO (centres undefined)
not listed: [1] | [9] | [17] | [18] | [19] | [20]
inactive: all other assays above

CC[C@H](C)C(=O)O[C@H]1C[C@H](O)C=C2C=C[C@H](C)[C@H](CC[C@@H](O)C[C@@H](O)CC(=O)O)[C@H]21
not listed: [1] | [8] | [18] | [19]
inactive: all other assays above
